From the supplement of paper PMC3342239 come the findings set out here.

The structures appear in SMILES notation. Where a name gives a salt, the structure may show the parent alone.

The test system of the test is Saccharomyces cerevisiae. Nature of the test: fraction of cells in G1 phase (DNA content, flow cytometry); higher = more cells with unreplicated DNA (G1 delay). Conditions: temperature: 30 C, YPD. The essentials:
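Overnight cultures of sensitized JTY2953 were diluted 1∶200 into drug at a final 20 µg/ml and fixed after 6–7 h, and further runs treated dividing JTY2953 or BY4741, fixing them 6 h and 4.33 h later respectively. All growth used YPD at 30°C with S. cerevisiae and library drugs. After ethanol fixation and SYTOX Green staining, flow cytometry recorded 10,000 events. The G1 fraction equals the Dean-Jett-Fox G1 peak area over the G1 plus G2/M areas.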

Where [1] appears, read: JTY2953 pdr5 snq2 (sensitized), drug added to: actively dividing cells, 6 h.
Where [2] appears, read: JTY2953 pdr5 snq2 (sensitized), drug added to: cultures diluted from stationary phase, 6-7 h.
[3] abbreviates: BY4741 PDR5+ SNQ2+, drug added to: actively dividing cells, 4.33 h.

Regarding `COC(=O)C1=C(C)NC(C)=C(C(=O)OCC(C)C)C1c1ccccc1[N+](=O)[O-]` (centres undefined) [Nisoldipine] (51.4901 µM), the “fraction of cells in G1 phase” value is, setting by setting: under setting [1], 0.587; under setting [2], 0.605.

Turning to `COC1=C(OC)C(=O)C(CCCCCCCCCCO)=C(C)C1=O` [Idebenone] (59.0933 µM), the “fraction of cells in G1 phase” value by setting is: under setting [1], 0.472; under setting [2], 0.693.

As for `CC(=O)[C@H]1CC[C@H]2[C@@H]3CCC4=CC(=O)CC[C@]4(C)[C@H]3CC[C@]12C` [Progesterone] (63.5987 µM), the “fraction of cells in G1 phase” value by setting is: under setting [3], 0.501; under setting [1], 0.693; under setting [2], 0.607.

Consider `COc1c(N2C[C@@H]3CCCN[C@@H]3C2)c(F)cc2c(=O)c(C(=O)O)cn(C3CC3)c12` [Moxifloxacin HCl] (45.6725 µM), for which the “fraction of cells in G1 phase” value runs as follows: under setting [3], 0.402; under setting [2], 0.212.

As to `OC(Cn1cncn1)(Cn1cncn1)c1ccc(F)cc1F` [Fluconazole] (65.3004 µM), the “fraction of cells in G1 phase” value runs as follows: under setting [3], 0.441; under setting [1], 0.711; under setting [2], 0.611.

For the molecule `C#C[C@]1(O)CC[C@H]2[C@@H]3CCC4=Cc5oncc5C[C@]4(C)[C@H]3CC[C@@]21C` [Danazol] (59.2652 µM), the “fraction of cells in G1 phase” value runs as follows: under setting [1], 0.457; under setting [2], 0.88.

On to `CCC(C)(C)c1ccc(CC(C)CN2C[C@@H](C)O[C@@H](C)C2)cc1` (some centres undefined) [Amorolfine] (62.9883 µM), for which the “fraction of cells in G1 phase” value is 0.367 under setting [1] and 0.841 under setting [2].

Take `O=C1CCc2ccc(OCCCCN3CCN(c4cccc(Cl)c4Cl)CC3)cc2N1` [Aripiprazole] (44.6034 µM): the “fraction of cells in G1 phase” value by setting is: under setting [3], 0.411; under setting [1], 0.762; under setting [2], 0.854.

Regarding `C[C@H](CS)C(=O)N1CCC[C@H]1C(=O)O` [Captopril] (92.0434 µM), the “fraction of cells in G1 phase” value is 0.436 under setting [1] and 0.633 under setting [2].

For `O=C(CCCN1CCC(O)(c2ccc(Cl)cc2)CC1)c1ccc(F)cc1` [Haloperidol HCl] (53.2093 µM), the “fraction of cells in G1 phase” value under setting [3] came out at 0.462, the “fraction of cells in G1 phase” value under setting [1] was 0.762 and the “fraction of cells in G1 phase” value under setting [2] was determined as 0.617.

`CO[C@H]1C[C@@H]2CC[C@@H](C)[C@@](O)(O2)C(=O)C(=O)N2CCCC[C@H]2C(=O)O[C@H]([C@H](C)C[C@@H]2CC[C@@H](O)[C@H](OC)C2)CC(=O)[C@H](C)/C=C(\C)[C@@H](O)[C@@H](OC)C(=O)[C@H](C)C[C@H](C)/C=C/C=C/C=C/1C` [Rapamycin] (21.8771 µM): the “fraction of cells in G1 phase” value is, setting by setting: under setting [3], 0.625; under setting [1], 0.788; under setting [2], 0.701.

Consider `CC/C(=C(\c1ccccc1)c1ccc(OCCN(C)C)cc1)c1ccccc1` [Tamoxifen citrate] (53.8319 µM), for which the “fraction of cells in G1 phase” value by setting is: under setting [1], 0.385; under setting [2], 0.896.
